# Screens as filed in PubChem BioAssay.
# The list is not random: actives were taken first. Their share in the collection is about 2.8%.
# Pol iota inh: blocks human DNA polymerase iota activity | Pol iota fluorescent replication assay, 10 min | Potency, µM (series often up to 115 µM), usual class: inhibitors | 1% of 390,000 active
#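 Pol iota at 10 nM preincubated 15 min with compounds at room temperature; reaction started with fluorescent substrate, 50 nM final. Fluorescence read kinetically at 0 and 10 min; buffer-only wells as negative control.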
# POLK inh: DNA polymerase kappa (human) inhibition | Q9UBT6 | purified Pol kappa, fluorescent DNA synthesis assay, 10 min | Potency, µM (titrated, usually from 107 µM), usual class: inhibitors | 0.53% of 400,000 active | AID 588579
#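 Readout: fluorescence, taken kinetically at 0 and 10 min. Conditions: 10 nM Pol kappa, 15 min RT compound preincubation, 50 nM substrate final. Controls: enzyme-free buffer wells.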
# PI4K2A inh: inhibitors of human PI4K2A; Q9BTU6; AID 1346378; 0.13% of 420,000 active; purified PI4K2A, ADP-Glo luminescence, 1 h; active compounds read low; activity change, negative = inhibition, % at 76.9 µM; in the data active means activity change below about -50%; inconclusive means mostly about -30% to -49%
# Target sequence (Q9BTU6 whole entry, looked up): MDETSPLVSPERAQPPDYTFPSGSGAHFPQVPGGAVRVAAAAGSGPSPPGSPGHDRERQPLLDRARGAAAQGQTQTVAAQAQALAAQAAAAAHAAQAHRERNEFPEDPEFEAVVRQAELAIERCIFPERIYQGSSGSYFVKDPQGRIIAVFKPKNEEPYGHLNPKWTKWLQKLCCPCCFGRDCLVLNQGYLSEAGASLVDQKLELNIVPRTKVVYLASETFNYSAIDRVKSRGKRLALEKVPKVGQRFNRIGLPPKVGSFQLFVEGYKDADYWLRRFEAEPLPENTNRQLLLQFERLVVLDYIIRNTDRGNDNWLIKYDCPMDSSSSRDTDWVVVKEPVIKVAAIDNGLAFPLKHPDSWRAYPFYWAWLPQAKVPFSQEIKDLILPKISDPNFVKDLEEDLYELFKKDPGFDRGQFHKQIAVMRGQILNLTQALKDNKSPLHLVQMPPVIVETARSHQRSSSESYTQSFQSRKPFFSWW
#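 PI4K2A activity was measured by ADP-Glo luminescence: enzyme (4 ug/mL stock) and phosphatidylinositol (1.2 mM stock) in Tris pH 7.5/MgCl2/EGTA/Triton X-100 buffer were reacted with ATP (300 microM stock) for one hour at ambient temperature.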
# PI5P4K alpha inh: PI5P4K alpha (human) kinase inhibition; 1.2% of 330,000 active; PI5P4Kalpha enzyme, ADP-Glo luminescence, 60 min; active compounds read low; max response, %; AID 652105; active means max response of -50% or lower; inconclusive means between -30% and -50%; inactive means -30% or higher; further: value at the top dose of about 77 µM
#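 qHTS, 1536-well: enzyme/substrate mix, compound by pin tool, 5 microM ATP final; RT 60 min; ADP-Glo reagents 1 (45 min) then 2 (30 min); luminescence.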
# POLH inh: DNA polymerase eta (human) inhibition; 1.2% of 390,000 active; recombinant Pol eta, fluorescent DNA replication assay; Potency, µM (top dose mostly 114 µM), hits mostly inhibitors
#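 Pol eta at 10 nM preincubated with compounds 15 min at room temperature; reaction started with fluorescent substrate (50 nM final) and read kinetically at 0 and 10 min.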
# POLB inh: blocks human DNA polymerase beta activity; 1.3% of 340,000 active; Potency, µM (series often up to 114 µM), actives largely listed as inhibitors; Pol beta primer extension/strand displacement, fluorescence kinetic
#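 Pol beta (10 nM) and compounds were preincubated 15 min at room temperature, then 50 nM substrate (final) started primer extension/strand displacement. Reads were taken at 0 and 10 min; concentration-response data were fitted to a four-parameter Hill equation.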
# A number is an active result; - = inactive; ? = inconclusive; . = no result shown; [ ] = remark or other dose. Unless noted, the call rests on the fitted dose curve; in most records, active means well fitted inhibition curve with a large enough effect; inconclusive means small, poorly fitted or top-dose-only effect, or another doubt; inactive means no such curve, though single readings can be large or run the other way.
SMILES,Pol iota inh,POLK inh,PI4K2A inh,PI5P4K alpha inh,POLH inh,POLB inh
O=C(COC(=O)c1ccc([N+](=O)[O-])o1)NCCc1ccccc1,45µM,-,-,-,79µM,.
O=C(Nc1cccc(Nc2ccccc2)c1)c1cnn2c1NC(=C1CC1)C=C2C(F)F,-,-,.,.,.,.
CCc1ccc(CNC(=O)c2cc3c(s2)-c2ccccc2OC3)cc1,79µM,?,-,.,-,50µM
CCc1[nH]c(=O)c(C#N)c2c1CCCC2,-,-,-,-,-,-
Cc1ccc(CSC2=Nc3ccccc3C3=NC(CC(=O)NCc4ccco4)C(=O)N23)cc1 (stereo not drawn),?,?,-,?,?,25µM
Nc1ccccc1C(=O)C[C@@H](N)C(=O)O,.,-[19.4 µM],.,.,.,.
COc1cccc(NC(=O)C2CCC(CNS(=O)(=O)c3csc(C(N)=O)c3)CC2)c1 (stereo not drawn),-,-,-66.3,.,-,-
COc1cc(Cl)c(C)cc1NC(=O)c1cc2ccc3cccnc3c2[nH]1,?,-,-,.,?,40µM
CCOc1ccc2nc(N3CCCCCC3)sc2c1,-,-,-,.,-,-
CC1(C)NC(=O)N(CN2C(=O)NC(C)(C)C2=O)C1=O,-,-,-,.,-,79µM
COc1ccc(OC)c(CCNC(=O)c2c(C)oc3ncn(CC(C)C)c(=O)c23)c1,-,-,-,.,-,-
O=C1C(=O)C(c2ccc(O)cc2O)Oc2cc(O)cc(O)c21 (stereo not drawn),10µM,13µM,.,.,.,.
Cc1ccc(NNS(=O)(=O)c2ccc(C)cc2)cc1,?,-,-,-63,-,-
CCC(=O)c1ccc(OCC(=O)Nc2nc(C)cs2)cc1,-,-,-,-,-,.
Cc1cc(C)c(NC(=O)Cn2c(=O)n(-c3ccc(F)cc3)c(=O)c3c(C)c(C(=O)N(C)C)sc32)c(C)c1,-,-,-,.,-,-
Oc1c(Br)cc(Br)cc1CNc1cccc2cccnc12,?,?,-,-,-,44.7µM
COc1ccccc1NC(=O)CCCCCN1C(=O)c2cccc([N+](=O)[O-])c2C1=O,-,-,-,-,-,-
CC1CCC/C(=N\Nc2ccc(Cl)c(C(=O)O)c2)C1 (stereo not drawn),?,?,-,-,8.9µM,32µM
CC1(C(=O)NS(=O)(=O)c2ccccc2C(F)(F)F)CCN1C(=O)CCc1cccs1 (stereo not drawn),.,.,-,-,.,.
Nc1cc(Cl)ccc1N1CCCCC1,-,-,-,-,-,-
Nc1nc(Nc2cccc(F)c2)nc(NCCO)c1[N+](=O)[O-],-,-,-,-63,-,?
COc1cccc(-c2nnc(NC(=O)Cc3cccs3)s2)c1,-,-,-,?,?,20µM
COc1ccc(Cn2c(CCC(=O)Nc3cccc(OC)c3)nc3cccnc32)cc1,-,-,-,.,-,-
O=C(CSc1ncn[nH]1)Nc1ccc(S(=O)(=O)Nc2ncccn2)cc1,-,-,-,-,-,-
CCCC(=O)c1cc(O)c(O)cc1O,.,.,-,.,.,.
SMILES,Pol iota inh,POLK inh,PI4K2A inh,PI5P4K alpha inh,POLH inh,POLB inh
CCc1ccccc1N1CC(C(=O)Nc2cc(S(=O)(=O)N3CCCC3)ccc2Cl)CC1=O (stereo not drawn),50µM,?,-,?,16µM,.
COc1cccc(/C=N/Nc2nc(Nc3ccc([N+](=O)[O-])cc3)nc(N3CCCC3)n2)c1O,?,14µM,-,?,22µM,?
COc1cc2ccccc2cc1C(=O)OCC(=O)Nc1ccc(Br)cc1,.,89.1µM,.,.,.,.
O=C(O)c1cccc(-c2ccc(/C=N/Nc3ccc([N+](=O)[O-])cc3)o2)c1,-,-,-,-,?,-
C[n+]1c(/C=C/c2ccc(O)cc2)ccc2ccccc21,?,-,-,-,-,16µM
O=C(CCC1N=C2c3ccccc3N=C(SCc3ccc(F)cc3)N2C1=O)NCc1ccco1 (stereo not drawn),-,-,-,.,-,?
Nc1c(N2CCCC2)cc(Cl)c2nonc12,1.6µM,?,-66,.,22µM,?
CN(C)c1ccc(/C=C2\Cc3ccccc3C2=O)cc1,-,-,.,.,.,.
Nc1nc(=S)[nH]c(N)c1N,-,-,.,.,.,.
CCOC(=O)c1c2c([nH]c(=S)c1C#N)CCCC2,?,-,-,?,79µM,?
O=C(NC1=C(Nc2ccc(Cl)cc2)C(=O)c2ccccc2C1=O)c1ccccc1,-,-,-,?,-,?
CCCN(C(=O)COC(=O)c1cc(CC)c(C)s1)c1c(N)n(Cc2ccccc2)c(=O)[nH]c1=O,39.8µM,?,-,?,17.8µM,.
COC/C=C/C1=CC2=CC(=O)C(C)(OC(=O)c3cnc4ccccc4n3)C(=O)C2=CN1Cc1ccccc1 (stereo not drawn),?,-,-,-,28µM,10µM
COc1cc2nc(N3CCCN(C)CC3)nc(N(C)C)c2cc1OC,?,-,.,.,.,.
CCOc1ccc(CCNC(=O)C2CCCCC2)cc1OCC,.,.,-,.,.,.
CC(C)C[C@H]1COc2cc(N3CCCC3)ccc2S(=O)(=O)N1C,.,.,-,.,.,.
C[C@@H]1COc2cc(Br)ccc2S(=O)(=O)N1Cc1cn(CC2CCCCC2)nn1,.,.,-,.,.,.
COc1cc(CCNC2=CC(=O)c3ncccc3C2=O)ccc1O,28.2µM,-,?,-,15.8µM,.
CCOC(=O)c1ccc(NC(=O)CSc2nc(-c3cccs3)cc(C(F)(F)F)c2C#N)cc1,-,-,-,.,-,-
C=C(CO)C1Cc2cc(C(C)=O)ccc2O1 (stereo not drawn),?,?,-,-,20µM,?
Cc1cc(C)c2c(C)ccnc2c1,-,-,.,.,.,.
O=C(CC1S/C(=N/N=C/C=C/c2ccccc2)NC1=O)Nc1ccc(C(=O)O)cc1 (stereo not drawn),-,-,-,-77,-,-
CNc1cccccc1=S,10µM,79.4µM,?,?,?,15.8µM
COc1cc(/C=N/N2C(C)CCCC2C)cc(Br)c1O (stereo not drawn),-,-,-,-,-,-
COc1ccc(CN(C(=O)c2cc3ccccc3oc2=O)C2CCS(=O)(=O)C2)cc1OC (stereo not drawn),-,-,-,-,-,-
CC(=O)Nc1ccc(SCC(CC(C)C)N2CCN(CCc3ccccc3)CCC2=O)cc1 (stereo not drawn),-,-,.,.,.,.
CCCCc1oc2ccc(NS(C)(=O)=O)cc2c1C(=O)c1ccc(OCCCN(CCCC)CCCC)cc1,.,.,-,.,.,.
COc1ccc(-c2cc(C(F)(F)F)c3c(N)c(C(=O)NCCSC)sc3n2)cc1,-,-,-,-,-,-
O=c1cc(NCc2ccco2)[nH]c(=O)n1-c1ccc(Br)cc1,50µM,?,-,.,?,-
